A short description of assay [1]: A CellTox Green Cytotoxicity Assay to monitor cytotoxicity in HEK293 cells - 32 hour (AID 1224881). Further: nearly all actives have a fitted effect of over 40% in size. Further: potency means the concentration at half of the fitted maximal effect. In outline: (§1)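 Dead-cell fluorescence measured kinetically: asymmetric cyanine dye, HEK293, 600 cells/well, 5 h settle, 23 nL cpd/DMSO, 37 C, reads 0–40 h every 8 h.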
A short description of assay [2]: A CellTox Green Cytotoxicity Assay to monitor cytotoxicity in HepG2 cells - 0 hour (AID 1224882). Further: nearly all actives have a fitted effect of over 35% in size. In outline:
(§2)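 First, HepG2 cells (600/well) mixed with reagent were plated; second, after 5 h at 37 C they received compounds via pintool; third, fluorescence was measured at 0 h through 40 h at 8 h intervals.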

Assay [3] in a line: A CellTox Green Cytotoxicity Assay to monitor cytotoxicity in HepG2 cells - 32 hour (AID 1224883). Further: nearly all actives have a fitted effect of over 50% in size. Further: potency means the concentration at half of the fitted maximal effect. In outline: as §2
The nature of assay [4]: A CellTox Green Cytotoxicity Assay to monitor cytotoxicity in HEK293 cells - 8 hour (AID 1224884). Further: nearly all actives have a fitted effect of over 35% in size. Further: potency means the concentration at half of the fitted maximal effect. The gist of the method: as §1
Assay [5] can be described thus: qHTS RealTime-Glo MT Cell Viability Assay in HepG2 cells - 16 hour (AID 1224885). Further: nearly all actives have a fitted effect of over 50% in size. Further: potency means the concentration at half of the fitted maximal effect. In outline:
(§3)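 Cell number in HepG2 cultures estimated from NanoLuc luminescence generated by metabolic reduction of a prosubstrate by living cells. The homogeneous, nonlytic format allowed repeated reads at 0, 8, 16, 24, 32 and 40 h of compound exposure.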
For orientation: qHTS replaces the single test concentration by a dilution series.

The nature of assay [6]: qHTS RealTime-Glo MT Cell Viability Assay in HEK293 cells - 24 hour (AID 1224886). Further: nearly all actives have a fitted effect of over 50% in size. Further: potency means the concentration at half of the fitted maximal effect. In outline:
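Homogeneous bioluminescent viability format in HEK293 cells (600 cells/well). Following 5 h at 37 C/5% CO2, 23 nL compound was pintooled; the signal was measured repeatedly during 40 h incubation.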

A short description of assay [7]: qHTS RealTime-Glo MT Cell Viability Assay in HEK293 cells - 8 hour (AID 1224887). Further: nearly all actives have a fitted effect of over 50% in size. Further: potency means the concentration at half of the fitted maximal effect. The gist of the method:
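600 HEK293 cells per well, dispensed already mixed with RealTime-Glo MT reagents. Compound dosing came 5 h later. The same wells were read for luminescence at 0, 8, 16, 24, 32 and 40 h of exposure at 37 C.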

A short description of assay [8]: A CellTox Green Cytotoxicity Assay to monitor cytotoxicity in HEK293 cells - 16 hour (AID 1224888). Further: nearly all actives have a fitted effect of over 35% in size. Further: potency means the concentration at half of the fitted maximal effect. The gist of the method: as §1
Assay [9] is described as follows: A CellTox Green Cytotoxicity Assay to monitor cytotoxicity in HepG2 cells - 8 hour (AID 1224890). Further: nearly all actives have a fitted effect of over 45% in size. Further: potency means the concentration at half of the fitted maximal effect. The gist of the method: as §2
Assay [10] can be described thus: qHTS assay to identify small molecule antagonists of the estrogen receptor alpha (ER-alpha) signaling pathway using the BG1 cell line in the presence of 0.1 nM 17-beta-estradiol - cell viability counter screen (AID 1259241). Further: nearly all actives have a fitted effect of over 40% in size. In outline: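 VM7Luc4E2, 4,000 cells/well, phenol red-free medium + 10% charcoal-stripped FBS; 24 hr plating; cpd + 0.1 nM E2 final, 22 hr 37C/5% CO2; CellTiter-Fluor 30 min, fluorescence.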

Assay [11] can be described thus: qHTS assay to identify small molecule antagonists of the androgen receptor (AR) signaling pathway using the MDA cell line in the presence of 0.5 nM R1881 - cell viability counter screen (AID 1259242). Further: nearly all actives have a fitted effect of over 45% in size. Further: potency means the concentration at half of the fitted maximal effect. The gist of the method: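 qHTS format. MDA-kb2 (MMTV-luc, AR/GR responsive) + cpd + 0.5 nM R1881 final, 16 hr 37C/0% CO2 → CellTiter-Fluor 30 min → fluorescence intensity.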

Assay [12] concerns the target Estrogen receptor (Homo sapiens) (UniProt P03372). As to the kind of experiment: qHTS assay to identify small molecule antagonists of the estrogen receptor alpha (ER-alpha) signaling pathway using the BG1 cell line in the presence of 0.1 nM 17-beta-estradiol (AID 1259244). Further: nearly all actives have a fitted effect of over 50% in size. Further: potency means the concentration at half of the fitted maximal effect. In outline:
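Reporter is a stably transfected luciferase under four estrogen responsive elements in VM7Luc4E2 cells expressing native full-length ER-alpha; inhibition of 0.1 nM (final) 17beta-estradiol-driven signal over 22 h is read by luminescence.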

The nature of assay [13]: qHTS assay to identify small molecule HDAC inhibitors (AID 1259364).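 Further: wild-type HCT-116 cells with endogenous class I/II HDAC activity; top concentration of the series differs between compounds; nearly all actives have a fitted effect of over 45% in size.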 In outline:
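Quantitative high-throughput format: overnight-seeded HCT-116 cells got compounds for 2 hr at 37C; HDAC-Glo I/II reagent added, 30 min RT, luminescence measured.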

Assay [14] is described as follows: qHTS assay to identify small molecule HDAC inhibitors - cell viability counter screen (AID 1259365). The gist of the method: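 Luminescence from CellTiter-Glo, developed 30min at room temperature, reports viability of wild-type HCT-116 cells treated 2hr with compounds at 37 C and 5% CO2 after overnight plating.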
Assay [15] is described as follows: qHTS assay to identify small molecule agonists of the sonic hedgehog signaling (Shh) pathway - cell viability counter screen (AID 1259366). Further: nearly all actives have a fitted effect of over 50% in size. Further: potency means the concentration at half of the fitted maximal effect. In outline: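 Cytotoxicity counter screen run in the same wells as the Shh reporter assay. NIH/3T3 cells carrying a Gli1 response element–driven luciferase were treated with DMSO-dissolved compounds for 24hr, and live-cell protease activity was measured with CellTiter-Fluor.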

Assay [16] in a line: qHTS assay to identify small molecule antagonists of the sonic hedgehog signaling (Shh) pathway - cell viability counter screen (AID 1259367). Further: nearly all actives have a fitted effect of over 55% in size. The gist of the method: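 Conditioned medium drove Shh signaling in 3T3 Gli1-Luc cells exposed to compounds at 37C and 5% CO2. Viability was determined from CellTiter-Fluor fluorescence, with reagent incubated 1 hr after 23 hr of treatment.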

A short description of assay [17]: qHTS assay to identify small molecule agonists of the sonic hedgehog signaling (Shh) pathway (AID 1259368; calls by dose curve;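 further: NIH/3T3-derived 3T3Gli1-Luc cells carrying a stable Gli1-driven firefly luciferase reporter; series mostly up to about 92 µM; nearly all actives have a fitted effect of over 15% in size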). The gist of the method: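 Quantitative high-throughput format using a Gli1-driven firefly luciferase reporter line derived from NIH/3T3 cells. After a 24 hr compound treatment at 37 C and 5% CO2, luminescence reported Gli1 response element activity.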
Assay [18] can be described thus: qHTS RealTime-Glo MT Cell Viability Assay in HepG2 cells - 0 hour (AID 1224889). Further: nearly all actives have a fitted effect of over 50% in size. The gist of the method: as §3
A short description of assay [19]: qHTS assay to identify small molecule phospholipidosis (PLD) inducers (AID 1259344; active means well fitted curve in the direction sought with a large enough effect; an effect the other way counts as inactive or inconclusive). The gist of the method:
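After 4 h attachment on collagen I, HepG2 cells were dosed with compound alongside LipidTOX Red, kept 24 h at 37 C, fixed, and imaged for lamellar phospholipid pits.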

In PubChem BioAssay (Tox21) one finds Potency and outcome data, which are given here for 6 molecules.

Where “and” joins values, the source holds several entries; their conditions need not be identical. Equal values may be shown once. Results filed as inconclusive are left out. Where a structure was tested more than once in an assay, its records may differ in their call. Calls of active or inactive are those of the source. Unless noted, the call rests on the fitted dose curve; in most records, active means well fitted curve in the direction sought with a large enough effect in the repeat runs; inconclusive means weak or mixed curves; inactive means no such curve, though single readings can be large; an effect the other way counts as inactive or inconclusive.

Estrogen receptor (Homo sapiens), sequence (P03372 whole entry, looked up): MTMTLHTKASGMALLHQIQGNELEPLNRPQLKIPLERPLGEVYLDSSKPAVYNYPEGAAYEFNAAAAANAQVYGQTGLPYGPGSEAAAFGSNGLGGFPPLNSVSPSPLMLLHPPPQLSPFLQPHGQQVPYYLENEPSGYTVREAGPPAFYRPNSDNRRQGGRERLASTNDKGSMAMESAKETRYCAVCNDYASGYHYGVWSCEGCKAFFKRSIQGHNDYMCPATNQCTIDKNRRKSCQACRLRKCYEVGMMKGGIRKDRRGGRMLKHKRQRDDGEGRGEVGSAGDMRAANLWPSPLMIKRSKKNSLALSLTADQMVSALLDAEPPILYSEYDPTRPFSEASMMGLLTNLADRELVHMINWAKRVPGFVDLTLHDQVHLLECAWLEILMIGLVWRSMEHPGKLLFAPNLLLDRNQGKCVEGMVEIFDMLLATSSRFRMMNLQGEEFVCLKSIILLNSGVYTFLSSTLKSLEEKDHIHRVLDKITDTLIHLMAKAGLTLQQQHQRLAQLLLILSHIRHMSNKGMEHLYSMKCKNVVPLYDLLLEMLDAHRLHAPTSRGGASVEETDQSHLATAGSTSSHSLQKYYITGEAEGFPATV

As for `C=C(C)C(=O)OCC(C)O` (configuration not stated), the Potency result in [1], in assay [2], in assay [3], in assay [4], in [5] and in [6] was “inactive” each time. Also, the Potency result in assay [7], in assay [8], in assay [9], in assay [10], in [11] and in assay [12] was “inactive” each time. The Potency result in assay [13], in assay [14], in [15] and in assay [16] was “inactive” throughout. Also, the result in assay [17] was inactive.

In the case of `O=C(O)c1ccccc1`, the Potency entry in assay [1], in assay [2], in [3], in assay [4], in [5] and in [6] was “inactive” in each case. In addition, the Potency result in [7], in [8], in assay [18], in assay [9], in assay [10] and in [11] was “inactive” throughout. The Potency result in [12], in assay [13], in assay [14], in assay [15] and in [16] was “inactive” each time. Moreover, the call in assay [17] was inactive.

With `F[B-](F)(F)F`, the Potency result in assay [1], in [2], in assay [3], in assay [4], in assay [5] and in assay [6] was “inactive” each time. Also, the Potency entry in [7], in [8], in assay [18], in [9], in [10] and in assay [11] was “inactive” in each case. In addition, the Potency result in assay [13], in [14], in assay [15] and in assay [16] was “inactive” in each case. Also, in assay [17], the result was inactive.

On to `Cc1cc(C)nc(NS(=O)(=O)c2ccc(N)cc2)n1`, for which the Potency entry in assay [1], in assay [2], in assay [3], in assay [4], in assay [5] and in [6] was “inactive” in each case. Besides, the Potency result in assay [7], in assay [8], in assay [18], in [9], in [10] and in [11] was “inactive” in each case. Further, the Potency entry in [19], in assay [13], in assay [14], in assay [15] and in [16] was “inactive” each time. For the same molecule, in assay [17], the molecule was classed as inactive.

In the case of `CCCCCCCCCCCCCCCC[N+](C)(C)Cc1ccccc1`, the Potency is 50.5 µM (active) and 44.4 µM (active) and 23.9 µM (active) in assay [1]; 25.3 µM (active) and 15.8 µM (active) and 10.7 µM (active) in [3]; 45 µM (active) and 15.8 µM (active) and 21.3 µM (active) in assay [4]; 25.3 µM (active) and 19.8 µM (active) and 21.3 µM (active) in [5]; 8.98 µM (active) and 22.3 µM (active) and 3.01 µM (active) in assay [6]; 50.5 µM (active) and 49.8 µM (active) and inactive in assay [7]. Besides, the Potency in assay [8] is 50.5 µM (active) and 44.4 µM (active) and 23.9 µM (active); in assay [9], 63.6 µM (active) and 35.3 µM (active) and 26.8 µM (active); in assay [11], 50.1 µM (active) and 55.5 µM (active) and 26.6 µM (active); in assay [12], 63.1 µM (active) and 55.5 µM (active); in [15], 70.8 µM (active) and 35 µM (active). The Potency entry in assay [2], in assay [18], in [10], in [19], in assay [13] and in [14] was “inactive” each time. Moreover, in [16], the Potency entry was “inactive”. Further, the call in [17] was inactive.

As for `CCCc1cc(=O)[nH]c(=S)[nH]1`, the Potency result in assay [1], in [2], in [3], in assay [4], in assay [5] and in assay [6] was “inactive” in each case. The Potency entry in assay [7], in assay [8], in [9], in [10], in [11] and in assay [12] was “inactive” throughout. Further, the Potency entry in [19], in assay [13], in assay [14], in assay [15] and in [16] was “inactive” in each case. In assay [17], the call was inactive.
